Records with an inconclusive call do not appear. Active and inactive are the calls of the source. Calls come from the whole dose curve; as a rule, active = well fitted cell-killing curve with a large enough effect in the repeat runs (not every such curve was filed as active); inconclusive = weak or mixed curves, or effect the other way; inactive = no such curve, though single readings can be large or run the other way.
% is set by controls: 0 for no effect and ±100 for the full control effect.

The nature of the test: qHTS assay to identify small molecule antagonists of the farnesoid-X-receptor (FXR) signaling pathway - cell viability counter screen (AID 743221). Note: nearly all actives have a fitted effect of over 50% in size. As to conditions: FXR-bla HEK293T viability, CellTiter-Glo luminescence, 16 h; series mostly up to 62.6 µM. An outline of the steps:
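Multiplexed counter screen: viability of FXR-bla HEK 293T cells under agonist stimulation by chenodeoxycholic acid (50 uM, final) and test compound for 16 h at 37 C, measured by CellTiter-Glo luminescence in the reporter wells.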
(In general: Quantitative high-throughput screening tests each substance at several concentrations.)
In the case of `O=Cc1cccc(Br)c1`, the call was inactive.

As for `CN1[C@@H]2CC[C@H]1CC(OC(=O)C(O)c1ccccc1)C2` (some centres not stated), the compound was classed as inactive.

As to `CCCCCCCCN1CCCC1=O`, the outcome was inactive.

With `CC[N+](C)(CC)CCOC(=O)C1c2ccccc2Oc2ccccc21`, the compound was called inactive.

As for `CCOC(=O)OC(C)OC1=C(C(=O)Nc2ccccn2)N(C)S(=O)(=O)c2ccccc21` (configuration not stated), the compound was called inactive.

For `CC(=O)NC(=O)c1ccccc1O`, the compound was called inactive.

Consider `CCCCCCCC1CCCC1=O` (configuration not stated), for which the outcome was inactive.

Take `[Ca+2]`: the compound was called inactive.

On to `CC(CO)(CO)[N+](=O)[O-]`, for which the call was inactive.

As to `CCCc1ncc(C[n+]2ccccc2C)c(N)n1`, the outcome was inactive.

Consider `CN1CC(=O)N/C1=N/C(=O)Nc1cccc(Cl)c1`, for which the compound was called inactive.

As for `CC(C)(C)C(=O)Oc1ccc(S(=O)(=O)Nc2ccccc2C(=O)NCC(=O)O)cc1`, the result was inactive.

As for `Cc1ccc(-c2ncc(Cl)cc2-c2ccc(S(C)(=O)=O)cc2)cn1`, the outcome was inactive.

With `NC(CCC(=O)O)C(=O)O` (configuration not stated), the compound was classed as inactive.

Regarding `CC(CC=O)CC(C)(C)C` (configuration not stated), the compound was called inactive.

Turning to `C[N+]1(C)[C@@H]2CC(OC(=O)[C@H](CO)c3ccccc3)C[C@H]1[C@@H]1O[C@@H]12` (some centres not stated), the call was inactive.

For the compound `CC(=O)c1ccc2ccccc2c1`, the compound was called inactive.

As for `CCCCc1ccc2c(n1)[C@@H](c1ccc(OC)cc1C[C@H](C)C(=O)O)[C@H](C(=O)O)[C@H]2c1ccc2c(c1)OCO2`, the compound was called inactive.

Consider `CN(C)[C@@H]1C(=O)C(C(=O)NCN2CCCC2)=C(O)[C@@]2(O)C(=O)C3=C(O)c4c(O)cccc4[C@@](C)(O)C3C[C@@H]12` (some centres not stated), for which the result was inactive.

Consider `NS(=O)(=O)Cc1noc2ccccc12`, for which the compound was called inactive.

For `CN(C)C(=O)Oc1ccc[n+](C)c1`, the call was inactive.

Take `CCOC(=O)C1=NOC(c2ccccc2)(c2ccccc2)C1`: the call was inactive.

For `CC/C=C\CCOC(C)OCC` (configuration not stated), the outcome was inactive.

Regarding `CC(=O)C1CCCCC1=O` (configuration not stated), the call was inactive.

For `CCC1C(=O)OCC1Cc1cncn1C` (configuration not stated), the outcome was inactive.

Turning to `O=S(=O)(O)c1cc(O)c(O)c(S(=O)(=O)O)c1`, the call was inactive.

Consider `CCOc1ccccc1OCC`, for which the call was inactive.

For the compound `CCCCCC(=O)OCCc1ccccc1`, the call was inactive.

`CN(C)CCCN(C)CCCN(C)C`: the call was inactive.

For `COc1ccc2cc1Oc1cc3c(cc1OC)CC[N+](C)(C)[C@H]3Cc1ccc(cc1)Oc1c(OC)c(OC)cc3c1[C@@H](C2)[N+](C)(C)CC3`, the compound was classed as inactive.

In the case of `CCCCCC(C)N` (configuration not stated), the compound was classed as inactive.

Regarding `CCN[C@@H]1C[C@H](N)[C@@H](OC2OC(CN)=CCC2N)[C@H](O)[C@H]1O[C@H]1OC[C@](C)(O)[C@H](NC)[C@H]1O` (some centres not stated), the activity change, negative = cytotoxicity is 2.76% [at 0.55 µM] (inactive).

As for `O=[N+]([O-])c1ccc(/C=N\O)o1`, the compound was called inactive.

With `CCN(Cc1ccccc1)c1ccccc1`, the compound was called inactive.

Consider `CN(C)CCN(C)CCN(C)C`, for which the compound was called inactive.

For the compound `CCN[C@H]1C[C@H](C)S(=O)(=O)c2sc(S(N)(=O)=O)cc21`, the compound was classed as inactive.

`O=C(CO)[C@@H](O)[C@H](O)[C@@H](O)CO`: the outcome was inactive.

(Values after PubChem BioAssay (Tox21).)
